# hcDAF12 agonist – H. contortus DAF-12 activation, primary screen; activation, % at 6.8 µM; HEK293 hcDAF-12 lit1-tk-luc reporter, luminescence; 0% DMSO, 100% Δ7-dafachronic acid; 370,000 tested, 1.4% active; AID 652067;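 active means activation above the mean of all tested compounds plus 3 SD, cut at about 5.5% in these data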;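 further: 100% = response to 3 µM Δ7-dafachronic acid high control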
# hgDAF-12 ag – hgDAF-12 agonism, primary luciferase screen; HEK293 GAL4-hgDAF12 UAS-luciferase reporter, agonist luminescence; normalized to butyrate control; activation, % at 6.8 µM; 370,000 tested, 1.8% active;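 active means activation above a cutoff set at the mean of all screened compounds plus 3 SD, cut at about 10% in these data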;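 further: 0% = DMSO wells and 100% = sodium butyrate wells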
# ssDAF12 agonist – activators of S. stercoralis DAF-12 nuclear receptor | 370,000 tested, 1% active | activation, % at 6.8 µM | HEK293 ssDAF-12/GRIP1 lit1-tk-luc reporter, luminescence; % of 3 µM dafachronic acid response;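 active means activation above the mean over all tested compounds plus 3 SD, cut at about 0.9% in these data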;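 further: 0% = DMSO-only wells and 100% = 3 µM delta7-dafachronic acid wells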
# DAX1 inh-1 – inhibits human nuclear receptor DAX1 | P51843 | HEK293 Gal4-DAX1 luciferase reporter, luminescence | inhibition, % at 6.75 µM | 340,000 tested, 0.99% active;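 active means inhibition above the mean over all tested compounds plus 3 SD, cut at about 4.2% in these data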;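 further: 0% = DAX1-transfected cells with DMSO and 100% = empty-vector control cells with DMSO; inhibition shows as a rise in luminescence from relieved DAX1 repression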
# Target sequence (P51843 207-470 limits assumed): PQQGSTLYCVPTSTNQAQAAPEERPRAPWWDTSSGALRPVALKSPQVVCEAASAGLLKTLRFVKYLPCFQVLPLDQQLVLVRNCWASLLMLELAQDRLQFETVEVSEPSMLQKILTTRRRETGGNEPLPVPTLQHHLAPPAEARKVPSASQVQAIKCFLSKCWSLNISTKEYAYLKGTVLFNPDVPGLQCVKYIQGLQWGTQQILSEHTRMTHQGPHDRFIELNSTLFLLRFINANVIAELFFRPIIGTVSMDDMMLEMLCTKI
# SMARCA2 activ – increases SMARCA2 function in MMTV reporter cells | MG213 cells, MMTV-luciferase reporter, dexamethasone, overnight | activation, % at 9.1 µM | 370,000 tested, 1% active | AID 652017; in the data active means activation above about 7.8%;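 further: 0% = vehicle wells and 100% = reference activator wells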
# DAX1 inh-2 – inhibitors of DAX1 repression of SF-1 activated StAR promoter. HEK293T StAR-luciferase reporter, SF-1/DAX-1 repression relief. inhibition, % at 6.8 µM. 370,000 tested, 1.1% active;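 active means inhibition above the mean over all tested compounds plus 3 SD, cut at about 3.6% in these data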;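 further: 0% = DAX-1 cells with DMSO and 100% = cells lacking DAX-1 with DMSO; higher inhibition means more luminescence from relief of DAX-1 repression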
# SMARCA2 act conf – confirmation of SMARCA2 (BRM) function activators; shares compounds with SMARCA2 activ; MG213 cells, MMTV-luciferase with dexamethasone, luminescence, overnight; MG213 cells expressing E1A, Rb sequestered; DMSO wells 0%, reference activator 100%; activation, % at 9.1 µM; 3,500 tested, 30% active; AID 652260;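 active means activation above its plate's cutoff, the mean activation of tested wells plus 3 SD, cut at about 7.9% in these data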
# VP16 Luc act – counter-screen for SMARCA2 activators: GAL4-VP16 luciferase reporter activation. activation, % at 9.1 µM. AID 686939. 3,500 tested, 41% active. HEK293 GAL4-VP16 pG5luc reporter, luciferase luminescence; scaled: DMSO wells 0%, SAHA wells 100%. shares compounds with SMARCA2 activ;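 active means activation above the solvent-only control well mean plus 3 SD, averaged across control plates, cut at about 5.2% in these data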
# Active calls of the source: *; x = no result shown. An excerpt weighted towards active compounds, which were near 4.8% of everything screened.
SMILES,hcDAF12 agonist,hgDAF-12 ag,ssDAF12 agonist,DAX1 inh-1,SMARCA2 activ,DAX1 inh-2,SMARCA2 act conf,VP16 Luc act
N/C(=N\c1nc2ccccc2o1)NC(=O)c1ccccc1,0.4,9.1,-0.8,3.0,1.4,2.2,x,x
N#Cc1ccccc1Sc1ccccc1C(=O)NCC(c1ccco1)N1CCCC1 (configuration not stated),1.2,0.5,0.2,0.8,-3.8,2.4,x,x
Nc1ccc(O)c2c(=O)cc(-c3ccccc3Cl)oc12,3.7,9.2,0.1,2.8,8.1*,2.9,6.9,11.4*
O=C(Nc1cccc(S(=O)(=O)N2CCCC2)c1)c1ccccc1OC(F)F,-1.6,-0.1,-0.9,-0.3,-3.1,-1.8,x,x
O=C(NC(=S)Nc1ccccn1)c1cccc([N+](=O)[O-])c1,4.4,4.3,-0.6,3.5,8.8*,0.7,4.9,7.5*
CCOc1ccc(Nc2cc(=O)oc3ccccc23)cc1,-0.7,-0.9,-1.5,1.1,-0.7,0.0,x,x
O=C(Nc1ccc(NC(=O)c2cc3ccccc3o2)cc1)c1ccco1,-2.8,-2.4,-1.5,-0.8,0.1,-0.4,x,x
CCCCOC(=O)Nc1nnc(C(C)C)s1,2.7,11.1*,-0.8,5.7*,8.0*,2.4,8.6*,10.0*
O=C(NC1CCCC1)c1cc(-c2ccc(Cl)cc2)on1,5.1,7.2,0.2,3.3,5.2,1.4,x,x
Clc1ccccc1CO/N=C1\CCCc2nonc21,-1.3,0.8,-1.5,-0.1,0.2,0.5,x,x
COc1ccccc1C1=NOC(CN2C(=O)c3ccccc3S2(=O)=O)C1 (configuration not stated),2.2,9.8,-0.8,4.0,15.4*,2.7,7.0,9.1*
COc1cccc2c3c(c(=O)[nH]c12)CC(C)(C)O3,0.7,0.4,-1.6,x,12.1*,0.0,-0.8,-0.2
Cc1onc(-c2ccccc2Cl)c1C(=O)NC(=S)Nc1ccc(C(C)(C)C)cc1,-0.5,-0.1,-0.9,-1.7,10.6*,-0.1,3.2,-0.5
COc1cccc(CNc2nc(SC)ncc2CO)c1,-0.3,-3.0,-1.3,-1.1,-1.3,-0.5,x,x
Cc1[nH]c(=O)[nH]c(=O)c1Cc1cccc2ccccc12,0.1,-1.3,-1.2,0.1,-4.0,0.1,x,x
CCNC(=O)CSc1nnc(-c2cccc(S(=O)(=O)N(CC)CC)c2)n1CCc1ccccc1,0.3,-2.2,-1.8,-0.4,8.9*,-0.2,-4.1,0.5
COC(=O)N/N=C\c1ccccc1OC/C=C/c1ccccc1,3.2,3.1,-0.3,0.8,5.1,-0.8,x,x
CC(C)c1ccc(/C=N/NC(=O)CC(=O)NC2CCCCC2)cc1,-1.3,2.7,-0.6,0.4,8.4*,0.1,-0.3,0.5
COc1cc(/C=N/N2CCCCC2)cc(OC)c1O,-1.8,0.0,-0.9,1.0,-0.6,-0.1,x,x
O=C(Nc1ccc(Br)cc1Cl)c1cnccn1,-0.9,2.5,-1.4,1.5,9.4*,0.3,12.1*,4.5
COc1cccc(CNC(=O)COC(=O)c2nc(Cl)c(Cl)c(Cl)c2Cl)c1,0.8,-2.8,-0.9,-0.1,16.8*,1.8,25.9*,1.6
O=C(NC1CCCCCCC1)c1ccc(F)cc1,3.5,11.2*,-0.2,2.1,11.6*,1.8,12.2*,7.5*
CC(=O)NC(CC(=O)NC1CCCc2ccccc21)c1ccccc1 (configuration not stated),2.8,1.7,-0.4,-0.5,8.0*,0.2,-1.5,-0.8
COc1cc(NC(=O)c2ccc(S(=O)(=O)N(C)C)cc2)cc(OC)c1OC,-2.0,-0.5,-1.6,0.8,-4.1,-0.5,x,x

# Screening data deposited in PubChem BioAssay by The Scripps Research Institute Molecular Screening Center.
